From PubChem
MKP-1 inh = MKP-1 phosphatase inhibitors, primary screen, biochemical, in vitro; Dual specificity protein phosphatase 1 (Homo sapiens), P28562; recombinant MKP-1, OMFP hydrolysis fluorescence; inhibition, %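 (compounds tested at a single concentration somewhere between 10 and 100 µM)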; 0.15% of 65,000 active; AID 374, 2006;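 active = inhibition above about 50%, limit read from the data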;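 also: 0% = DMSO max control wells and 100% = wells with enzyme stopped by NaOH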
Cdc25B block = inhibitors of Cdc25B phosphatase catalytic domain, primary screen, biochemical, OMFP fluorescence. M-phase inducer phosphatase 2 (Homo sapiens), P30305. recombinant Cdc25B, OMFP fluorescence Ex485/Em525. inhibition, %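 (compounds tested at 10 µM final in the well)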. 0.1% of 65,000 active; in the data active = inhibition above about 50%
TNAP act DEA = human TNAP enzyme activators, primary screen, biochemical, luminescent, intermediate phosphate acceptor level | purified TNAP, CDP-star luminescence, 100 mM DEA, 30 min; stronger effect = higher value; scale: 0 levamisole-inhibited, 1 vehicle-only enzyme | 64,000 tested, under 10 active | activation factor at 20 µM | Alkaline phosphatase, tissue-nonspecific isozyme (Homo sapiens), P05186;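 active = activation factor of at least 2 at 20 µM, relative to controls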
Hsp90 inh = tumor Hsp90 inhibitors, primary screen, cell lysate, fluorescence polarization, NCI-N417 lysate; inhibition, % at 30 µM; 0.35% of 64,000 active; Cy3B-geldanamycin FP displacement; Heat shock protein HSP 90-alpha (Homo sapiens), P07900;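 active = inhibition above 50%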;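 also: 0% = tracer plus lysate wells and 100% = tracer alone without lysate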
PLAP act = PLAP enzyme activators, biochemical, luminescence, HTS | Alkaline phosphatase, placental type (Homo sapiens), P05187 | purified PLAP enzyme, luminescent substrate read-out; stronger effect = higher value | activation fold at 20 µM | 1.2% of 96,000 active | AID 696, 2007; in the data active = activation fold above about 2
HePTP inh = inhibitors of human HePTP phosphatase, primary screen, biochemical, absorbance, leukemia target | Tyrosine-protein phosphatase non-receptor type 7 (Homo sapiens), P35236 | recombinant HePTP phosphatase activity, OD absorbance | inhibition, % at 20 µM | 0.64% of 110,000 active; in the data active = inhibition above about 50%;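 also: plate controls were vehicle for no effect and reference inhibitor for full effect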
Target sequence (P35236 whole entry, looked up): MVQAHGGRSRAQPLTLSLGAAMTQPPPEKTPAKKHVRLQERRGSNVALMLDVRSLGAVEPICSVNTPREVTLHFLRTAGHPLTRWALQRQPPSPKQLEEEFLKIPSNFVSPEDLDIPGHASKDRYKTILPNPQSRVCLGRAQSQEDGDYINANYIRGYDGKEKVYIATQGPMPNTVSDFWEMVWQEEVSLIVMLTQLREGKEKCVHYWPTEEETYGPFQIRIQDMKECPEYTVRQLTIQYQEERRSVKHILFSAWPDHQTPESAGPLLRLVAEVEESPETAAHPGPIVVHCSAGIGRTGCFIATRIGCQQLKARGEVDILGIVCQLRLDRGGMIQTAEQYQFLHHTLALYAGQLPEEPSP
* hit, by the source's call; . = no result shown; ! = a repeat was not active. An excerpt weighted towards active compounds, which were near 1.5% of everything screened.

SMILES | MKP-1 inh | Cdc25B block | TNAP act DEA | Hsp90 inh | PLAP act | HePTP inh
O=C(O)CN1C(=O)/C(=C2\SC(=S)NC2=O)c2ccccc21 | . | . | . | . | . | -9
CCOc1ccc2sc(NC(=O)CCCC(=O)OCC(F)(F)C(F)F)nc2c1 | . | . | . | . | . | 0
COc1ccccc1/C=C1/SC(=Nc2ccc(F)cc2)NC1=O | . | . | . | . | . | 1
COc1ccc(OCCCc2c(C)n[nH]c2C)cc1 | . | . | . | . | 2.3* | .
Cc1ccc(Nc2ncc3c(n2)CC(c2ccco2)CC3=O)c(C)c1 (centres undefined) | 27 | 78* | 0.9 | 1 | 0.9 | 12
O=[N+]([O-])c1ccc(N=Cc2cc(I)cc(I)c2O)c(O)c1 | . | . | . | . | . | 76*
O=C(O)/C=C/c1ccc(-c2ccc(Cl)c(Cl)c2)o1 | . | . | . | . | . | 9
CC(C)(C)c1cc(/C=N/NC(=O)Cc2nc3ccccc3[nH]2)cc(C(C)(C)C)c1O | . | . | . | . | 2* | .
CC(=O)Nc1ccc(OC(=O)c2cccc([N+](=O)[O-])c2)cc1 | . | . | . | . | . | -10
COc1ccc(OC)c(NC(=O)CSc2nnc(Cc3cccn3C)n2CCc2ccccc2)c1 | 65* | -29 | 1 | -1 | 1.4 | 2
COc1ccc(CNC(=O)COC(=O)c2n[nH]c3ccccc23)cc1OC | 8 | -1 | 0.8 | -5 | . | 3
COc1ccccc1/C=C/C(=O)c1c(-c2ccccc2)c2cc(Cl)ccc2[nH]c1=O | . | . | . | . | . | 2
O=C1CC2c3ccccc3C1C1C(=O)N(c3ccccc3)C(=O)C21 (centres undefined) | . | . | . | . | . | 103*
O=[N+]([O-])c1ccc(CSc2nnnn2-c2ccccc2)cc1 | . | . | . | . | . | -3
O=C(Nc1nc(-c2ccccc2)cs1)c1cc2ccccc2oc1=O | . | . | . | . | . | -15
Cc1ccc(-n2c(CSc3nc(C)cc(C)n3)nnc2SCC(=O)Nc2nccs2)cc1 | -1 | -13 | 1 | -2 | . | 8
COC1=C(OC)C(=O)c2ccccc2C1=O | . | . | . | 93* | . | .
O=C1OC(c2ccc(-c3ccccc3)cc2)c2ccccc21 (centres undefined) | . | . | . | . | . | 105*
Cn1c(=O)c(C(=O)Nc2cccnc2)c(O)c2ccccc21 | 2 | -14 | 0.9 | -2 | . | -3
COCc1[nH]nc2c1C(c1ccccc1OC)C(C#N)=C(N)O2 (centres undefined) | -17 | -21 | 0.9 | -1 | 1 | 8
COc1ccc(S(=O)(=O)NCc2ccccn2)cc1 | . | . | . | . | 0.9 | .
CCc1ccc(-c2nnn(CCC(=O)OC)n2)cc1 | -10 | -7 | 0.9 | 103* | 1.1 | 4
C=CCNC(=S)NNC(=O)c1ccccc1 | . | . | . | . | 1.7 | .
Cn1cccc1/C=C(\C(=O)c1ccccc1)c1nc2ccccc2[nH]1 | . | . | . | . | . | 2
N#Cc1ccc2c(c1)nc1c3cccc4cccc(c(=O)n21)c43 | . | . | . | . | . | 65*
SMILES | MKP-1 inh | Cdc25B block | TNAP act DEA | Hsp90 inh | PLAP act | HePTP inh
[N-]=[N+]=CC(=O)CC(c1ccccc1)N1C(=O)c2ccccc2C1=O (centres undefined) | -1 | -6 | 0.9 | -7 | 2* | 11
CCC(C)NC(=O)Cn1nc(C(F)(F)F)c(Cl)c1C (centres undefined) | . | . | . | . | . | -17
Cc1ccc(NC(=O)CSc2nc3ccccc3c(=O)n2CCCN2CCCCC2)cc1C | . | . | . | . | 2.6* | .
Cc1cccc(OCCCCc2c(C)n[nH]c2C)c1C | 8 | -9 | 1.2 | -2 | 2.4* | 6
COc1ccccc1CNC(=O)COC(=O)c1n[nH]c2ccccc12 | . | . | . | . | 2.3* | .
COCCNC(=O)c1ccc2c(=O)n(Cc3ccco3)c(SCC(=O)NC3CCCC3)nc2c1 | . | . | . | . | 2.2* | .
CC1=NN(c2ccc(C(=O)O)cc2)C(=O)/C1=C\c1ccc(-c2cccc(C(=O)O)c2)o1 | . | . | . | . | . | 101*
C=CCN1C(=O)c2ccccc2C1(O)c1ccc(F)cc1 (centres undefined) | . | . | . | . | . | -5
COc1ccc(CNc2cccc(C)c2)cc1 | . | . | . | . | . | -17
N#CC1=C(N)Oc2n[nH]c(-c3cccs3)c2C1C1C=CCCC1 (centres undefined) | . | . | . | . | 0.8 | .
COc1ccc(CCNC(=O)C2CCN(Cc3nc(-c4cccc(Cl)c4)oc3C)CC2)cc1OC | 8 | -30 | 1.1 | -3 | 2.2* | 10
COc1ccc(C2c3c(-c4ccccc4O)n[nH]c3C(=O)N2CCc2ccc(OC)c(OC)c2)cc1 (centres undefined) | 29 | 9 | 0.8 | 4 | 2.8* | 16
Cn1ccnc1SCC(=O)N(C1CCCCC1)C1CCCCC1 | 8 | -6 | 1 | 1 | 0.9 | 4
Cc1cc(/C=C2\C(=O)NC(=S)N(c3cccc(Cl)c3Cl)C2=O)c(C)n1C | . | . | . | . | . | 4
O=C1CC(N2CCN(Cc3ccccc3)CC2)C(=O)N1c1ccccc1 (centres undefined) | 10 | -3 | 1 | -3 | 1.1 | -10
Cc1nc2nc(SCC(N)=O)[nH]c2cc1Br | -19 | -5 | 0.9 | 2 | 2.2* | 8
O=C(NC1=NCCS1)C1Cc2ccccc2CN1C(=O)c1ccccc1 (centres undefined) | 12 | -5 | 0.9 | -5 | 2.1* | 6
CCOC(=O)c1ccccc1NC(=O)c1cc(-c2cccs2)nc2ccccc12 | . | . | . | . | . | 4
CCNC(=S)NNC(=O)c1cc(-c2ccc(OCC)cc2)nc2ccccc12 | . | . | . | . | 1.3 | .
CCCOc1cccc(-c2cc(C(=O)NNC(=S)NCC)c3ccccc3n2)c1 | . | . | . | . | 2.2* | .
O=C(Cn1cnc2ccccc2c1=O)NCCC(=O)Nc1ccc2c(c1)OCCO2 | 7 | -11 | 0.9 | 86* | 1 | 2
Cc1nnc(SCCn2c(N3CC(C)CC(C)C3)nc3c2c(=O)n(C)c(=O)n3C)s1 (centres undefined) | 22 | 1 | 0.9 | 68* | 1.2 | 10
O=C(Nc1cc(Cl)c(Cl)cc1Cl)c1ccccc1[N+](=O)[O-] | . | . | . | . | . | -1
O=C(Nc1nc(-c2ccccc2)cs1)Nc1cccc2ccccc12 | . | . | . | . | . | -8
O=C1/C(=C\c2ccco2)CC2CC1C/C(=C/c1ccco1)C2=O | . | . | . | . | . | 102*
SMILES | MKP-1 inh | Cdc25B block | TNAP act DEA | Hsp90 inh | PLAP act | HePTP inh
CCCCOC(=O)c1ccc(NC(=O)Nc2ccccc2)cc1 | . | . | . | . | . | 4
COc1ccc(/C=C2\C(=O)NC(=O)N(c3ccc(Br)cc3)C2=O)cc1[N+](=O)[O-] | . | . | . | . | . | -15
CCc1ccc(OCC(=O)N/N=C2\CC(=O)c3ccccc32)cc1 | . | . | . | . | 2.4* | .
Cc1nn(C(C)C(=O)NNC(=S)Nc2ccc(Cl)cc2)c(C)c1[N+](=O)[O-] (centres undefined) | . | . | . | . | 2.4* | .
Cc1ccc(O)c(-c2cc(-c3ccccc3C)[nH]n2)c1 | 15 | 3 | 1.1 | 1 | 1.6 | 5
COc1ccc(N(CC(=O)Nc2ccc(OC)c(OC)c2)S(C)(=O)=O)cc1 | . | . | . | . | . | -7
Cc1ccc(OCC(=O)NN=C2c3ccccc3-c3ccccc32)cc1 | . | . | . | . | 1.1 | .
Cc1ccc(N2C(=O)c3ccc(C(=O)O)cc3C2=O)cc1C | . | . | . | . | 1.3 | .
